An excerpt weighted towards active compounds, which were near 10% of everything screened.
HEK293 tox: kills HEK 293 cells; actives 6.6% (n = 94,000); HEK 293 viability, ATP luminescence (CellTiter-Glo), 48-72 h; Potency, µM (highest dose often 115 µM), without a hit: top-dose activity change, negative = cytotoxicity, actives largely listed as inhibitors; also: nearly all actives have a fitted effect of over 60% in size
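HEK 293 cells seeded at 250 cells/well were exposed to compound for 48 or 72 hr at 37 degree Celsius. Viability taken as ATP content by CellTiter-Glo luminescence.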
NPR1 antag: human Npr1 receptor antagonism; Potency, µM (series often up to 46.3 µM), for the others: at the top dose activity change, negative = inhibition, hits mostly inhibitors; actives 1.6% (n = 76,000); P16066; AID 1347048; HEK293 hNpr1 GloSensor cGMP, ANP-stimulated luminescence; calls by dose curve; also: nearly all actives have a fitted effect of over 60% in size
Target sequence (P16066 whole entry, looked up): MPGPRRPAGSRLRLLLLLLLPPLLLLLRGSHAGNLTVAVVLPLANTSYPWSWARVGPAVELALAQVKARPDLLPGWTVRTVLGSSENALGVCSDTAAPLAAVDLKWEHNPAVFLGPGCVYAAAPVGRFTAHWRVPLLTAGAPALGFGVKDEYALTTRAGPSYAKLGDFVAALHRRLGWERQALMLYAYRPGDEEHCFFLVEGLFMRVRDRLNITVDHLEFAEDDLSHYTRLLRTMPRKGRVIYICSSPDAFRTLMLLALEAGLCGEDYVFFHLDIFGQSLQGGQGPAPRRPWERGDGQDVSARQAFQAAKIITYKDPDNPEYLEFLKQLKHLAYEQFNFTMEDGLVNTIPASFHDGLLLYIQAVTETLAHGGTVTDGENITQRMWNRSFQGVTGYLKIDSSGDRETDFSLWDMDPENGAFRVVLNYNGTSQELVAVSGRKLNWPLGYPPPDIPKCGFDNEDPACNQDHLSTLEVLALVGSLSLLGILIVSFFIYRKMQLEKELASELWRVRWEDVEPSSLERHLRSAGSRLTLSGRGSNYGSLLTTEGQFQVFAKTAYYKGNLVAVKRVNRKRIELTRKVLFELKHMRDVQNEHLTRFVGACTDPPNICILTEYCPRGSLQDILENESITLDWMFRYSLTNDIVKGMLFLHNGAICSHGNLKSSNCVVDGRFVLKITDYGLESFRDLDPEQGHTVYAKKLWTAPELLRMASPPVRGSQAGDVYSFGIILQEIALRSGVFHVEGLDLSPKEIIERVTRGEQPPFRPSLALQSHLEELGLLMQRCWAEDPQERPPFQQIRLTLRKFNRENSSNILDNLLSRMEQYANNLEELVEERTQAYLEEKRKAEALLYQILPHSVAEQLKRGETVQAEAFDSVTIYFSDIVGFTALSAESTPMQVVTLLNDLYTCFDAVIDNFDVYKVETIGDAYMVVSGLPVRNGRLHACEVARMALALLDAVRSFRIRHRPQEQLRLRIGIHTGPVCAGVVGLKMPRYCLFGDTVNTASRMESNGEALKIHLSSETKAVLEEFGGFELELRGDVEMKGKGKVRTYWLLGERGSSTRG
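Compound pre-incubated 30 min at room temperature on GloSensor-loaded HEK293 cells stably carrying hNpr1 and the pGS-40F cGMP biosensor. Stimulation uses hNppA at 0.1 nM final; luminescence is taken at baseline and 20 min post-agonist.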
GPT2 inh: GPT2 alanine aminotransferase inhibition. Recombinant GPT2, coupled pyruvate oxidase/HRP Amplex Red fluorescence. Potency, µM (series often up to 57.7 µM), without a hit: at the highest dose activity change, negative = inhibition, most hits filed as inhibitors. actives 0.25% (n = 100,000). AID 1671188; also: nearly all actives have a fitted effect of over 60% in size
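GPT2 10ng/uL, a-KG 250uM, L-Ala 2mM, HEPES pH7.5 + 0.0001% Tween; 30 min RT. Then Amplex mix (PO/HRP/ThPP), 30 min RT dark, fluorescence. AOA 50uM used as positive control.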
FLuc inh: inhibitors of firefly (Photinus pyralis) luciferase; P08659; purified P. pyralis luciferase, luminescence, biochemical; Potency, µM (top dose mostly 115 µM), usual class: inhibitors; actives 2.5% (n = 76,000); AID 1347043; also: nearly all actives have a fitted effect of over 65% in size
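FLuc 10nM, D-luciferin 10uM, ATP 10uM, Mg acetate 10mM, Tris acetate pH 7.5, Tween/BSA; cpd qHTS; enzyme added last; CCD luminescence.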
3T3 cytotox: kills NIH 3T3 cells | NIH 3T3 viability, CellTiter-Glo ATP luminescence, 48-72 h | Potency, µM (top dose mostly 96.7 µM), for the others: top-dose activity change, negative = cytotoxicity, hits mostly inhibitors | actives 4.3% (n = 94,000) | AID 1345082; also: nearly all actives have a fitted effect of over 55% in size
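Cells were seeded at 400 per well, treated with pin-transferred compound, and kept 48 or 72 hr at 37 °C before CellTiter-Glo addition and luminescence imaging of cellular ATP.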
* hit, by the source's call; [ ] = remark or other dose. Unless noted, calls follow the shape of the dose curve; as a rule, active = well fitted curve in the direction sought with a large enough effect; inconclusive = small, poorly fitted or top-dose-only effect, or another doubt; inactive = no such curve, though single readings can be large; an effect the other way counts as inactive or inconclusive. % is scaled to controls: 0 for no effect and ±100 for the full control effect; potency is read from the fitted curve at half-maximal effect.

Results for O=C(CCCc1ccccc1)N1CCC2(CC1)CC(Cc1nc(C3CC3)no1)CCO2 (configuration not stated) ?
HEK293 tox: inconclusive; GPT2 inh: -3%; 3T3 cytotox: inconclusive

What do the screens show for `Cc1ccc(NC(=O)C2CCN(C(=O)c3ncn4c3COC(c3ccc(F)cc3)C4)CC2)cc1C` (configuration not stated)?
HEK293 tox: 13%; NPR1 antag: 1%; GPT2 inh: 5%; FLuc inh: 35µM*; 3T3 cytotox: inactive

Results for Fc1ccc2c(c1)nc1n2[C@@H](CNC2CCCCC2)COC1 ?
HEK293 tox: inconclusive; NPR1 antag: -18%[70.6 µM]; GPT2 inh: -12%[88.5 µM]; FLuc inh: inactive; 3T3 cytotox: 28µM*

Results for COc1ccc(-c2cnc3[nH]cc(CC(=O)NC4CCC(O)CC4)c3c2)cc1 (configuration not stated) ?
HEK293 tox: inconclusive; NPR1 antag: -8%[70.6 µM]; GPT2 inh: inconclusive; FLuc inh: inactive; 3T3 cytotox: 25µM*

What do the screens show for `COCC(=O)N1CCN(C(=O)c2nc3cccnc3n(CC(C)C)c2=O)CC1`?
HEK293 tox: 1%; GPT2 inh: 2%; 3T3 cytotox: -11%

How did COc1cc2c(cc1OC)CN(c1cc(C3CC(O)C3)ncn1)CC2 (configuration not stated) do in these assays?
HEK293 tox: inconclusive; NPR1 antag: inconclusive; GPT2 inh: 1%; FLuc inh: inconclusive; 3T3 cytotox: inconclusive

Results for CN(C)c1ccc(C(=O)NC2CCCN(c3cc(-c4ccccc4)[nH]n3)C2)cc1 (configuration not stated) ?
HEK293 tox: inconclusive; NPR1 antag: -14%; GPT2 inh: -25%; FLuc inh: 28µM*; 3T3 cytotox: inconclusive

How did Cc1cccc(N2Cc3c(ncnc3N3CCC(N4CCCCC4)CC3)N(C)CC2=O)c1 do in these assays?
HEK293 tox: -1%; GPT2 inh: -1%; 3T3 cytotox: -29%

How did COc1cccc(-c2cccc(C(=O)N3CCN(C(=O)Cc4cccc(Cl)c4)CC3)c2)c1 do in these assays?
HEK293 tox: inconclusive; GPT2 inh: inactive; 3T3 cytotox: inconclusive

Results for O=C(c1cccc(O)c1)N1CCc2c(n(CCOc3ccccc3)n(-c3ccccc3)c2=O)C1 ?
HEK293 tox: -15%; NPR1 antag: -8%; GPT2 inh: -10%; FLuc inh: inactive; 3T3 cytotox: 22µM*

What do the screens show for `N#Cc1cccc(-c2c(C(=O)NC3CCCCCC3)nc3sccn23)c1`?
HEK293 tox: inactive; GPT2 inh: 2%; 3T3 cytotox: -6%

Results for COc1ccccc1-c1cc2c(nc1OC)nc(CC1CC1)n2C ?
HEK293 tox: inconclusive; NPR1 antag: 0%[70.6 µM]; GPT2 inh: -10%[88.5 µM]; FLuc inh: inactive; 3T3 cytotox: inconclusive

Results for CC1=C(C(=O)Nc2ccccc2)C(c2cc(C)ccc2C)N2C(CC(=O)N3CCCC3)=CSC2=N1 (configuration not stated) ?
HEK293 tox: 32µM*; NPR1 antag: inconclusive; GPT2 inh: inactive; FLuc inh: inactive; 3T3 cytotox: inconclusive

How did Cc1ccc(-n2c(C3CCN(C(=O)c4nn(C)c5ccccc45)CC3)n[nH]c2=O)cc1 do in these assays?
HEK293 tox: -2%; NPR1 antag: 0%; GPT2 inh: inactive; FLuc inh: inactive; 3T3 cytotox: 8.9µM*

What do the screens show for `O=C(C[C@@H]1CCNC[C@@H]1Cc1cc(-c2ccccc2)on1)N1CCc2ccccc2C1`?
HEK293 tox: 40µM*; NPR1 antag: -11%[70.6 µM]; GPT2 inh: 5%[88.5 µM]; FLuc inh: inactive; 3T3 cytotox: 32µM*

How did COc1ccccc1Nc1ncc2c(n1)CN(C(=O)Cc1cccc(F)c1)CCN2 do in these assays?
HEK293 tox: inconclusive; NPR1 antag: 2%[70.6 µM]; GPT2 inh: inactive; FLuc inh: inactive; 3T3 cytotox: inconclusive

How did COc1ccccc1-n1c(=O)c(C(=O)NC(C)C)nc2cccnc21 do in these assays?
HEK293 tox: -7%[172 µM]; GPT2 inh: -6%[88.5 µM]; 3T3 cytotox: -21%[138 µM]

From PubChem
